In all, about 59,000 sequences were measured (the read-out: median about -0.00055, lowest 2% from about -2 on). This excerpt belongs to a sample that is enriched for the lowest values.

A short description of this assay: Identification of proteins required for the processing of the EWS-FLI1 nascent transcript.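 Also: robust z of luciferase light less the median z of siRNAs with the same seed.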 The note with it: TC32 Ewing sarcoma NR0B1-luc vs CMV-luc (EWS-FLI1 target promoter against control promoter), 48 h; screened at 20 nM (by protocol). The method, boiled down:
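Genome-wide siRNA screen (Ambion v4.1, three siRNAs per gene, 20 nM final, RNAiMax) in Ewing sarcoma TC32 cells carrying NR0B1-promoter or CMV-promoter luciferase; OneGlo luciferase read 48 h post-transfection. Data normalized, z-score-MAD transformed and seed-adjusted.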
On to UCUGCGACUCCUGUUCUGC against WRBP1, for which the seed-corrected z-score is 0.0575. With UAUGUGAUUCUGGUGCUUG against LEMD1 the figure was 0.794; with UUAGGUUCAACAUCCACAA against SNRPD1, -2.57; with UGAGUUUGAACCCAAAAGU against IGFL4, 1.44.

In the case of UUAGGUAAUACACUAUUUG against THAP2, the seed-corrected z-score is 0.091. Sequence AAUCAUGCCCUUUUUGUGG against FPR2 registered a seed-corrected z-score of -2. For AAUGCUAUAAAAUCCGUGG against C11orf95, the seed-corrected z-score turned out to be 0.671. With UUCAGGGCGAGGUAAUCCU against HLA-G the figure was -0.165. As for UUAGGGUCCCUCAUCUUCA against LOXL4, the seed-corrected z-score is 0.627. For AAAUGUUCACCUGUCUUCU against RPS4Y1, the seed-corrected z-score turned out to be -0.188. With UUCUUCUACAGGCUUGAGG against SMNDC1, the seed-corrected z-score was -0.35. The sequence UUGUUGACCAUAGCUACUC against EWSR1 registered a seed-corrected z-score of -4.01. The sequence UUUUCGUGAUGCUUGGUCC against NDEL1 returned a seed-corrected z-score of 1.78.

In turn, UUCUCAAUGAUAUUAUGGG against SREBF2 showed a seed-corrected z-score of -0.569. For UGUACUUUAAUAGAGAUAC against MRPS10, the seed-corrected z-score was found to be -0.197. With UCUGUCAUCUUUUUGGGUG against PSMD8 the figure was -4.18.

The sequence UUAUCAAUUAGAGGAUAAC against B3GALNT1 registered a seed-corrected z-score of 0.214. In turn, UAUCCUUCAACCAUUCUGG against DYX1C1 came in with a seed-corrected z-score of 0.0057. In the case of UUUGAGCUUUCCUUAUUCC against CEP97, the seed-corrected z-score was 0.381. Sequence UAAGGUGUGAACUAUAAGG against ZNF267 gave a seed-corrected z-score of -0.0939. AGAUCUAUUGUGAACAGCC against FLT3: the seed-corrected z-score was -0.0495. For UGUCUAAUGACAAUGCUGU against UBR5, the seed-corrected z-score worked out at -0.38. UAUUACUCAGCAGCUUUGC against TIPIN: the seed-corrected z-score came out at -0.378.

As for UUGUCUCUCACUCAGAUUG against HOXB9, the seed-corrected z-score came to 0.619.

UCAGAGCACAGAUCGGGAC against DUSP2 displayed a seed-corrected z-score of 0.227.

Sequence AAGGUGUCGAUGUCCAUGG against MSLNL returned a seed-corrected z-score of -2.6. UUGGGUAAAAGACAGUUGA against TKT displayed a seed-corrected z-score of -0.555. With UAUAUGACACCUGCUGUGG against NGFR the figure was -1.33; with UAUUUAUCUAGGCACUUCU against CENPT, 0.523; with AUAGGUCUGAAUGAGCUGC against PLCD3, -0.512.

The sequence UGUCUUCGAUGUUUCAUCG against DOK6 yielded a seed-corrected z-score of -2.6. In turn, UGACUUUAAGUUUUGGGCC against LINC00999 came in with a seed-corrected z-score of 0.159. In turn, AGCUUGAUCAUUCUAGUGC against FLJ36777 gave a seed-corrected z-score of 0.325. For the sequence AGCAUUGUAAGUGACGUGC against KCNN2, the seed-corrected z-score is -2.24.

Sequence UUUCUUCCCAUGAUCUUUC against RALBP1 displayed a seed-corrected z-score of 0.057.

The sequence UUAGUUUCUACAUUAUUGU against ENTPD1-AS1 returned a seed-corrected z-score of 0.559. With UUUGGUAGAAAAUUGCAGA against FJX1, the seed-corrected z-score is -0.707. The sequence AAACCUGCUAUAUCACUCC against ATAD1 gave a seed-corrected z-score of 0.174. UUGAGUAUUCCGCUCGGGC against EDAR showed a seed-corrected z-score of -0.0352.

In turn, AUAGUUGCCGGUGCUCACC against PICK1 showed a seed-corrected z-score of -3.04. The same measure for UCAUGAAUUGUGGCAGGCA against LINC00598: 0.856; for UCCAUUGAUAGAACCAUCU against HFE2: -0.476. AACAUAGCUAAAAUGAUCC against CLMN registered a seed-corrected z-score of -2.28. For UUUGUCGUCACUGUAUUCC against ING5, the seed-corrected z-score worked out at -0.505. Consider UAAUGUCCAAGAUGGUCAC against CELSR1, for which the seed-corrected z-score was 0.481. With UACUCGGUAAAUGUACUGG against ADH7, the seed-corrected z-score turned out to be 0.328.

For UCAUCAUCUAAUAAAGUCC against MRO, the seed-corrected z-score was -3.11.

UUCCUGCUUGCCUCUAUGG against USP17L9P returned a seed-corrected z-score of -0.281. As for UUGGUUAACCAGGUUCACC against LOC390282, the seed-corrected z-score was -2.14. UUCAUGUCCAGGAUAUCCC against OBFC1 showed a seed-corrected z-score of -0.538. UUCUUGGUGUUGUAGAAGG against AGPAT2 came in with a seed-corrected z-score of 0.219. With UCAGGGCAAAGUGGGAUGA against OXER1, the seed-corrected z-score is -2.06. On to AGUUCGAUUAGCUAAGGCC against SYNRG, for which the seed-corrected z-score is -0.0555. In turn, UUCAAGUUUGUUCUCAGAC against GOLGA6L7P returned a seed-corrected z-score of -0.298. In the case of AUUCGGAUUUGGGUCGUGC against PCDHGB2, the seed-corrected z-score is 0.36. UGUUUCUACCCUUUGCUCC against FAM174B: the seed-corrected z-score is -0.127. With UAUAGUCUGCGUAGAGUUC against BSCL2, the seed-corrected z-score came out at 0.905. Turning to UGUAUAGUCAUGAUAAUGU against LOC643784, the seed-corrected z-score was -0.459. Sequence UGUAAUACCUGAAUCGGUG against PRKRA had a seed-corrected z-score of -0.234. The same measure for UUCCUUCCUACUCAGGGUC against S100A5: -2.25; for AGCUAUAUUAUUCACAGCC against BTF3L4: -0.0759; for AAUGAGAUUAUGUUGGUCA against SNX29: -1.19. The sequence UAUGUGCACACGGUCUUGA against NRN1 returned a seed-corrected z-score of -1.7. With AACUGAGUUGUAGAGCUGC against IL12RB1 the figure was -0.226; with AUAGCAAUCAUAUUCACGG against LIG4, -0.537; with AGCUUGGAGAGUUUAGCCC against SLC46A1, 0.256.

On to UCAUCGCCUAUGUCGAUGC against ABCC11, for which the seed-corrected z-score was 0.255. The sequence UAAACUGCACUUUCCACGG against C12orf49 displayed a seed-corrected z-score of -2.69. Regarding UUGAGGUUACUGGAGCUGC against ZNF683, the seed-corrected z-score amounted to -0.208. On to AAGCUUUUUAUUGGAGUUC against ZNF852, for which the seed-corrected z-score was 1.01. With UUCAUAGCCUCUUCAAUGG against SPAG7, the seed-corrected z-score turned out to be -1.44.

UAGUUAAUGGAGUAACUCC against KDM5C returned a seed-corrected z-score of -0.0641. With AAAGUUGAACUCCUGAUGG against MYT1L-AS1, the seed-corrected z-score came out at 0.298.

As to UUAUUUUGAAUAGCCUUCC against SERBP1, the seed-corrected z-score was 1.09. With UUGUUUACAAUUGAAACUC against RPS7 the figure was 2.49. For the sequence AAUGUGGUUGAGCUGAUCC against MAPK3, the seed-corrected z-score was -2.13. With UUCUCCUUCAUCAAGUUCA against S100A7L2 the figure was 0.705; with UUAAUUGCUAUGUUGUUGG against NFS1, -0.476. Consider UUCAAAAACCACGAUGUUG against CLDN8, for which the seed-corrected z-score came to 0.491. The sequence UCACGUACAAGAGCACUCG against GRHL2 came in with a seed-corrected z-score of 0.132. Consider UCACGAACAUGUUGCAAGG against KRIT1, for which the seed-corrected z-score was -0.0242. With AUAUAGGAUCUUAUUGUGC against B4GAT1 the figure was -0.205; with AGUAGUCACACUGUUGUGC against NXNL2, -4.17; with UAUCUGAGAGUGAUCCUUC against LRRC47, 1.55. The sequence UUUAGUAACAGCCCAGUUC against CCDC36 yielded a seed-corrected z-score of -0.277. UUGGUGAAUAGUCUCUUUC against RPS2P45 had a seed-corrected z-score of -0.275. Consider AUCUUUACGAGCUUCAGCC against FAM185BP, for which the seed-corrected z-score was 1.55. The same measure for UCACGUGUAAAGGAUCACG against RTN4IP1: 0.0887; for UUGUUGAUCACUUUGACGG against IKZF3: 0.604; for UCAUUUCUAAGACCGCAUG against HNRNPUL1: -0.605. Take UGAAUAUCAAGUUAGAUCC against OR5AK2: the seed-corrected z-score was 0.308. Sequence UAUUUCACGUCGAUAGAGC against TMEM106B displayed a seed-corrected z-score of -2.63.

UGUGGGAAAGCAGGUAUCU against ZNF815P had a seed-corrected z-score of -1.11. The sequence UCACUGUGCAUUUCUCCAC against GUCD1 registered a seed-corrected z-score of 0.93. As for UCCAUAACCUGUUCUACGC against NFU1, the seed-corrected z-score was 0.244. Turning to UUAAUUCCCGUGCCCUUGG against PON2, the seed-corrected z-score was -3.2.

Take UGCCGAGAAGUUUGGCUCC against TPBGL: the seed-corrected z-score was determined as -0.407.

UUGAUCACCACUUCGGAGC against CHRM1 yielded a seed-corrected z-score of -0.914. The same measure for UGCGGAUACAGAUCACUCC against WDR87: -2.28; for UAUUUCCAUCGGAUGAUGC against GJD3: -0.0376; for UCAGGUGCUCCAAGUACUG against TMEM201: -2.21. The same measure for AAAGAUCAAAUCUGAUUCC against MRPL19: -0.8; for AAAGCGACAUUGUUUGACC against COPB2: -2.18. Consider UUCGCUGUCACUGUGGUUG against FAM134C, for which the seed-corrected z-score amounted to -1.48. The same measure for UCAGGUAGAACACUUUGCU against YWHAG: 0.113. In turn, UUCUCUUCAACAAGUGACA against C6orf201 registered a seed-corrected z-score of -2.08. Sequence AUAGUUUAUAAGUCCUAUC against CGRRF1 yielded a seed-corrected z-score of 0.53. On to UUCACUGAUCUGAAAGUUG against NAA10, for which the seed-corrected z-score is 0.839.

On to UCUCUGUAUGUGACUGUGA against SNRPD3, for which the seed-corrected z-score is -2.85.

UUCUAGAUUAUUAUAGGAC against LRFN5: the seed-corrected z-score is -0.0413. The same measure for AUGAUGCUAGGGUCGGUGC against E2F2: -0.689; for UUCCUUAGCAGGUAUCGCG against PDZD7: 0.373; for UCCUUCACAAACAUGUCCC against SDK1: 0.154. Turning to UUGCAGAGCAUGUGAGUCC against KRTAP13-3, the seed-corrected z-score was -0.281. Turning to UUCAUAUAUGAGUCAAUGG against HMG20A, the seed-corrected z-score turned out to be 0.779.

UCUGAUGUAAUUUCCAGUU against AARD: the seed-corrected z-score is 0.424. For the sequence UCAGGUGGUAGGGAGGUUG against UBE2L6, the seed-corrected z-score was -2.37. Take UACUCUAUCCGCUGUGCCC against RCC2: the seed-corrected z-score was determined as -0.853. UGUUGUUCAACAAAACCGC against KRT28: the seed-corrected z-score amounted to 0.472. The same measure for UAAGAUACUCGGGUUUCAC against ZADH2: -0.425; for UUCAAUACCAAAGAUAUUG against BTF3P16: -2.14; for UUCACCAUGACAGCCGAAG against RPL37AP8: -0.494. Sequence AAAUCAACCAAUUAAAGUC against LOC403323 returned a seed-corrected z-score of 1.01. AUUUCUUUCAUAGUCACCG against RASL11B registered a seed-corrected z-score of -0.122. On to UGCUUUCUCAGGGCAGCUC against ZFP42, for which the seed-corrected z-score stood at -0.0418.

In the case of UCUUUAUCACGGUCAAAUG against GPALPP1, the seed-corrected z-score is -0.108. Take UGCACAUCCUUGUCUAUGC against SGSM2: the seed-corrected z-score is 0.184. Turning to UCACUAUCAAGUCUGGUAC against CSMD3, the seed-corrected z-score is 0.55. In turn, AUACUUGCAAACAAACUCC against RREB1 registered a seed-corrected z-score of -1.3. The same measure for AACGUAAUAAAAGUCUUGC against SERHL: 0.571. Turning to UUGUCGUUCAGCAAACUCC against ASCC2, the seed-corrected z-score is -2.07. In turn, AUCGUGCUCGCUUGGAUCC against LOC729083 gave a seed-corrected z-score of -0.203. The same measure for UUUGUUGGUAGCGAUGCAC against MYPN: -2.09.

The values above are taken from PubChem BioAssay AID1159506 (National Center for Advancing Translational Sciences (NCATS), 2015).
